Some test systems named below: NCI-H23 lung; NCI-H226 lung; NCI-H322M lung; HOP-62 NSCLC; NCI-H460 lung; NCI-H522 lung; A549/ATCC NSCLC; 786-0 renal; COLO 205 colon; DU-145 prostate; K-562 leukemia; MDA-MB-231 breast; RXF 393 renal; SF-268 CNS; SF-295 CNS; SF-539 CNS; UACC-257 melanoma; M14 melanoma; HCT-15 colon; MALME-3M melanoma.
Holding throughout (test): NCI-60 one-dose screen, 48 h (100 = growth as untreated, 0 = no growth, -100 = all killed)
What all share (conditions): 10 µM unless noted

About 83,000 compounds went through this panel and 20% of them were active in at least one assay; those are over-represented in the sample as a whole.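 Cell lines were cultured in 96-well plates, exposed to a single compound concentration, and assessed for percent growth 48 hours later.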 A number with no mark means an inactive call. The source made the active and inactive calls. How the source made its calls: active means growth percent below 10; inactive means the rest.

Regarding `CC1=CSC2=NCCN12`, the growth with NCI-H23 lung was 104%; with NCI-H226 lung it was 112%; with NCI-H322M lung it was 118%; with HOP-62 NSCLC, 108%; in the experiment on NCI-H460 lung it was 109%; with NCI-H522 lung, 100%. The growth in the experiment with A549/ATCC NSCLC is 105%; in the experiment on 786-0 renal, 104%; in the experiment with COLO 205 colon, 107%; with DU-145 prostate, 108%; with K-562 leukemia it was 101%; with MDA-MB-231 breast, 122%. Moreover, the growth with RXF 393 renal was 121%; in the experiment with SF-268 CNS, 102%; in the experiment on SF-295 CNS, 132%; with SF-539 CNS, 95.8%; in the experiment on UACC-257 melanoma it was 116%; in the experiment on M14 melanoma, 108%. Moreover, the growth in the experiment with HCT-15 colon is 109%.
Consider `COc1ccc(Nc2nccc(N3CCN(c4c5ccc(Cl)cc5nc5ccc(OC)cc45)CC3)n2)cc1`, for which the growth with NCI-H23 lung was 95.7%; in the experiment with NCI-H226 lung, 93.8%; in the experiment with NCI-H322M lung, 83.5%; in the experiment with HOP-62 NSCLC, 95.6%; with NCI-H460 lung, 85.8%; in the experiment with NCI-H522 lung, -58.3% (active). Besides, the growth in the experiment on A549/ATCC NSCLC was 75.2%; in the experiment on 786-0 renal, 60%; with COLO 205 colon, 61.1%; with DU-145 prostate, 86.6%; in the experiment on K-562 leukemia, 25.4%; in the experiment on MALME-3M melanoma, 46%. Further, the growth is 61.3% in the experiment on MDA-MB-231 breast; 66.7% with SF-268 CNS; 78.6% in the experiment with SF-295 CNS; 92.8% in the experiment with SF-539 CNS; 102% with UACC-257 melanoma; 88.4% with M14 melanoma. Moreover, the growth with HCT-15 colon was 36.9%.
`CCN(CC)CCCNCCCNc1cc(OC)cc2cccnc12`: the growth with NCI-H23 lung is 94.2%; with NCI-H226 lung, 81.9%; in the experiment on NCI-H322M lung, 81%; in the experiment on HOP-62 NSCLC it was 92.3%; in the experiment with NCI-H460 lung, 103%; in the experiment with NCI-H522 lung, 93.1%. In addition, the growth in the experiment on A549/ATCC NSCLC is 92.4%; in the experiment on 786-0 renal, 94.4%; in the experiment on COLO 205 colon it was 24.6%; in the experiment with DU-145 prostate it was 104%; in the experiment on K-562 leukemia, 89.9%; with MALME-3M melanoma, 108%. Besides, the growth in the experiment on RXF 393 renal was 70.6%; in the experiment on SF-268 CNS it was 90.3%; in the experiment on SF-295 CNS, 99.2%; in the experiment with SF-539 CNS, 84.6%; in the experiment with UACC-257 melanoma it was 107%; in the experiment on M14 melanoma it was 102%. The growth in the experiment with HCT-15 colon was 83.9%.
As to `CCC(C)(C)C(=O)O[C@H]1C[C@@H](C)C=C2C=C[C@H](C)[C@H](CC[C@@H]3C[C@@H](O)CC(=O)O3)[C@H]21`, the growth is 48.7% with NCI-H23 lung; 64% with NCI-H226 lung; 51% with NCI-H322M lung; 80.7% with HOP-62 NSCLC; 24.3% with NCI-H460 lung; 8.21% (active) in the experiment on NCI-H522 lung. For the same compound, the growth in the experiment on A549/ATCC NSCLC is 67.5%; with 786-0 renal, 51.5%; in the experiment on COLO 205 colon it was 68.3%; with DU-145 prostate, 95.3%; with K-562 leukemia, 63.3%; with MALME-3M melanoma, 94.1%. Further, the growth in the experiment on RXF 393 renal was 36.1%; with SF-268 CNS it was 33.2%; with SF-295 CNS, 11.7%; in the experiment with SF-539 CNS, 90.7%; with UACC-257 melanoma it was 86.7%; in the experiment on M14 melanoma, 59.3%.
With `CCOc1nc(-c2ccccc2)cc2c(O)c(-c3nnco3)[nH]c(=O)c12`, the growth was 63.1% in the experiment on NCI-H23 lung; 64.2% in the experiment with NCI-H226 lung; 65.3% in the experiment on NCI-H322M lung; 47.9% with HOP-62 NSCLC; 28.2% in the experiment on NCI-H460 lung; 5.8% (active) in the experiment on NCI-H522 lung. In addition, the growth in the experiment on A549/ATCC NSCLC is 38.9%; in the experiment with 786-0 renal it was 57.9%; with COLO 205 colon it was 72.2%; in the experiment on DU-145 prostate, 50.8%; in the experiment with K-562 leukemia it was 39.3%; in the experiment on MALME-3M melanoma it was 59.9%. For the same compound, the growth in the experiment on MDA-MB-231 breast is 38.7%; in the experiment with SF-268 CNS, 52.5%; with SF-295 CNS it was 36%; with SF-539 CNS, 54.9%; in the experiment with UACC-257 melanoma, 11.8%; in the experiment with M14 melanoma it was 59.4%. The growth in the experiment on HCT-15 colon was 23.5%.
For `C/C(=C\CCc1ccsc1)CC/C=C(\C)CCCN1CCC(CO)CC1`, the growth in the experiment on NCI-H23 lung is 61.4%; in the experiment on NCI-H226 lung it was 63.4%; in the experiment with NCI-H322M lung, 76.2%; with HOP-62 NSCLC it was 62.1%; in the experiment with NCI-H460 lung, -46.3% (active); with NCI-H522 lung, 27.7%. Besides, the growth was 36.6% with A549/ATCC NSCLC; 5.43% (active) with 786-0 renal; -54.9% (active) in the experiment on COLO 205 colon; 64.5% in the experiment with DU-145 prostate; -51.4% (active) with K-562 leukemia; -66.9% (active) in the experiment on MALME-3M melanoma. Besides, the growth in the experiment with MDA-MB-231 breast was 19.6%; in the experiment with SF-268 CNS, 60.6%; in the experiment on SF-295 CNS it was 7.65% (active); in the experiment on SF-539 CNS, 9.87% (active); in the experiment on UACC-257 melanoma it was -32.4% (active); in the experiment on M14 melanoma, -47.4% (active). Moreover, in the experiment on HCT-15 colon, the growth was 0.233% (active).
On to `CCOC(=O)c1cc(-c2cccnc2)nc2c(Cl)cc(Cl)cc12`, for which the growth in the experiment with NCI-H23 lung is 89.6%; with NCI-H226 lung it was 98.9%; in the experiment with NCI-H322M lung, 84.1%; in the experiment with HOP-62 NSCLC it was 92.5%; in the experiment with NCI-H460 lung it was 106%; with NCI-H522 lung it was 93.6%. In addition, the growth with A549/ATCC NSCLC is 74.9%; with 786-0 renal, 72.5%; in the experiment on COLO 205 colon it was 121%; in the experiment on DU-145 prostate it was 103%; in the experiment on K-562 leukemia, 105%; in the experiment on MALME-3M melanoma, 124%. Further, the growth in the experiment with MDA-MB-231 breast is 103%; with SF-268 CNS, 73%; in the experiment with SF-295 CNS it was 90.2%; with SF-539 CNS, 79.6%; in the experiment with UACC-257 melanoma, 120%; with M14 melanoma it was 117%. Besides, the growth in the experiment with HCT-15 colon was 96.6%.
As to `COC(=O)CCC1=C(CC(=O)OC)C(C)=N/C1=C\c1[nH]c(-c2ccc[nH]2)cc1OC`, the growth with NCI-H23 lung was 49.4%; in the experiment with NCI-H226 lung, 54.5%; in the experiment on NCI-H322M lung it was 53.3%; in the experiment on HOP-62 NSCLC, 46.1%; in the experiment on NCI-H460 lung, 19.1%; in the experiment on NCI-H522 lung, -7% (active). For the same compound, the growth in the experiment on A549/ATCC NSCLC was 18%; with 786-0 renal, 50.2%; in the experiment with COLO 205 colon it was 30.5%; with DU-145 prostate it was 36.9%; in the experiment on K-562 leukemia it was -3.71% (active); in the experiment with MDA-MB-231 breast, -12.2% (active). Besides, the growth in the experiment with RXF 393 renal is 52.8%; with SF-268 CNS it was 44.8%; with SF-295 CNS it was 39.3%; with SF-539 CNS, 38.8%; in the experiment on UACC-257 melanoma it was 32.5%; with M14 melanoma it was 17.2%. For the same compound, the growth in the experiment on HCT-15 colon was 8.89% (active).

The record behind these values is PubChem BioAssay (NCI).
